# Experimental data: PubChem BioAssay AID1345085 (National Center for Advancing Translational Sciences (NCATS), 2018)
# Inconclusive results are not listed. Values without a mark were called inactive. The source made the active and inactive calls. Calls follow the shape of the dose curve; as a rule, active = well fitted cell-killing curve with a large enough effect; inconclusive = small, poorly fitted or top-dose-only effect, or effect the other way; inactive = no such curve, though single readings can be large or run the other way.
# Test system: CAOV3
# Test: Confirmatory qHTS for gynecologic anti-cancer compounds from libraries of approved drugs and bioactive compounds; also: nearly all actives have a fitted effect of over 55% in size
# Conditions: gynecologic cancer cell panel viability, ATPlite luminescence, 48 h; series mostly up to 57.6 µM
# Method in brief: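 1,000 cells/well; 16 h pre-incubation 37 C, 5% CO2; pin-transferred cpd in DMSO, 11 conc (1:3), 57.5 uM–0.977 nM; 48 h; ATPlite, 15 min RT; luminescence → IC50.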
# % is scaled to controls: 0 for no effect and ±100 for the full control effect; potency is read from the fitted curve at half-maximal effect.
SMILES,Potency,"activity change, negative = viability loss"
CNc1nc(Nc2ccc(C(=O)N3CCOCC3)cc2OC)ncc1Cl,inactive,
Cc1ccc(C(=O)Nc2ccc(Oc3cc4cnn(C)c4cc3-c3cn[nH]c3)c(F)c2)c(=O)n1-c1ccc(F)cc1,6.85 µM (active),
CN1C(=O)C(Cc2c[nH]c3ccccc23)NC1=S (centres undefined),inactive,
CCc1c2c(nc3ccc(O)cc13)-c1cc3c(c(=O)n1C2)COC(=O)[C@]3(O)CC,0.0385 µM (active),
CCCc1nn(C)c2c(=O)[nH]c(-c3cc(S(=O)(=O)N4CCN(C)CC4)ccc3OCC)nc12,inactive,
OCCNC1CCCc2c1[nH]c1ccc(-c3ccccc3)cc21 (centres undefined),24.3 µM (active),
COc1cc(-c2nn(C3CCC(N4CCN(C(C)=O)CC4)CC3)c3ncnc(N)c23)ccc1NC(=O)c1cc2ccccc2n1C (centres undefined),30.6 µM (active),
COc1cc2nccc(Oc3ccc(NC(=O)C4(C(=O)Nc5ccc(F)cc5)CC4)cc3)c2cc1OC,21.7 µM (active),
COc1ccc2c(c1)c(CC(=O)O)c(C)n2C(=O)c1ccc(Cl)cc1,inactive,
CN(C)C/C=C/C(=O)Nc1cc2c(Nc3ccc(F)c(Cl)c3)ncnc2cc1OC1CCOC1 (centres undefined),10.9 µM (active),
COC(C)(C)CCn1nc(Nc2c(C)cccc2C)c2cnc(Nc3ccc(OCCN4CCCC4)c(F)c3)nc21,21.7 µM (active),
CCN1CCN(Cc2ccc(Nc3ncc(F)c(-c4cc(F)c5nc(C)n(C(C)C)c5c4)n3)nc2)CC1,inactive,
C[C@]12CCC(=O)C=C1CC[C@@H]1[C@@H]2[C@@H](O)C[C@@]2(C)[C@H]1CC[C@]2(O)C(=O)CO,inactive,
NC(=O)Nc1cc(-c2cccc(F)c2)sc1C(=O)NC1CCCNC1 (centres undefined),1.22 µM (active),
CN1C2CCC1CC(OC(=O)[C@H](CO)c1ccccc1)C2 (some centres undefined),inactive,
FC(F)(F)c1ccc(/C=C/c2nc(COc3ccc(CCCCn4ccnn4)cc3)co2)cc1,inactive,
CN1CCN(c2cccc(Nc3nc4c(-c5ccc(S(C)(=O)=O)cc5)cccn4n3)c2)CC1,27.3 µM (active),

SMILES,Potency,"activity change, negative = viability loss"
CO[C@@]12[C@H](COC(N)=O)C3=C(C(=O)C(C)=C(N)C3=O)N1C[C@@H]1N[C@@H]12,inactive,
O=c1[nH]c(=O)n([C@H]2C[C@H](O)[C@@H](CO)O2)cc1Br,inactive,
CCC1C(=O)N(C)c2cnc(Nc3ccc(C(=O)NC4CCN(C)CC4)cc3OC)nc2N1C1CCCC1 (centres undefined),4.85 µM (active),
CC(=O)OC12COC1CC(O)C1(C)C(=O)C(O)C3=C(C)C(OC(=O)C(O)C(NC(=O)OC(C)(C)C)c4ccccc4)CC(O)(C(OC(=O)c4ccccc4)C21)C3(C)C (centres undefined),inactive,
Fc1cc(-c2cccc3ncc(-c4cnn(C5CCNCC5)c4)nc23)cc(F)c1CN1CCOCC1,27.3 µM (active),
Oc1cn2c(n1)Nc1ccc(Cl)c(Cl)c1C2,inactive,
COc1cccc2c1C(=O)c1c(O)c3c(c(O)c1C2=O)C[C@@](O)(C(=O)CO)C[C@@H]3O[C@H]1C[C@H](N)[C@H](O[C@@H]2CCCCO2)[C@H](C)O1,9.68 µM (active),
C=CC(=O)Nc1cccc(Oc2nc(Nc3ccc(N4CCN(C)CC4)cc3)ncc2Cl)c1,19.3 µM (active),
CCC1C(=O)N(C)c2cnc(Nc3ccc(C(=O)NC4CCC(N5CCN(CC6CC6)CC5)CC4)cc3OC)nc2N1C(C)C (centres undefined),2.17 µM (active),
CCN(CC)CCNC(=O)c1c(C)[nH]c(/C=C2\C(=O)Nc3ccc(F)cc32)c1C,15.8 µM (active),
Nc1ccc(-c2ccc3ncc4ccc(=O)n(-c5cccc(C(F)(F)F)c5)c4c3c2)cn1,3.43 µM (active),
C[C@@]1(C(=O)Nc2ccc(F)nc2)CCCN1c1nc(Nc2cc(C3CC3)[nH]n2)c2cccn2n1,12.2 µM (active),
CC[C@H](Nc1ncnc2nc[nH]c12)c1nc2cccc(F)c2c(=O)n1-c1ccccc1,,-13.8% [at 10.7 µM]
CN(C)CC/C=C1\c2ccccc2COc2ccccc21,inactive,
CC(C)[C@@H](CS(=O)(=O)C(C)C)N1C(=O)[C@@](C)(CC(=O)O)C[C@H](c2cccc(Cl)c2)[C@H]1c1ccc(Cl)cc1,inactive,
Cc1[nH]c2ccccc2c1CCNCc1ccc(/C=C/C(=O)NO)cc1,0.685 µM (active),
Cc1ccccc1C(OCCN(C)C)c1ccccc1 (centres undefined),inactive,
